In the library only some 1.4% were active in any assay of this set; here they are far more common.
A3G deaminase: blocks human APOBEC3G single-stranded DNA deamination. Q9HC16. recombinant A3G, ssDNA deamination FAM/TAMRA fluorescence. inhibition, % at 20 µM. actives 0.28% (n = 330,000). AID 493012;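 active = inhibition of at least 40% at 20 µM, with no more than 30% in the related APOBEC3A deaminase screen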;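 note: plate controls were DMSO wells with A3G for no effect and wells lacking A3G enzyme for full effect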
VLA-4 inh: inhibition in a human VLA-4 binding assay; P13612; VLA-4 expressing cells, ligand binding flow cytometry; inhibition, % (about 7 µM as worked out from the volumes in the protocol); actives 0.2% (n = 330,000); AID 2557; in the data active = inhibition above about 50%
GRK2 aptamer HTS: human GRK2 inhibition via aptamer displacement; actives 0.59% (n = 330,000); inhibition of aptamer binding, % at 10 µM; bead flow cytometry, FAM-aptamer displacement from GRK2; P25098; AID 488847;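 active = inhibition of aptamer binding above 40%, roughly 3 SD of noise, on plates passing a quality check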;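 note: median bead fluorescence of bound FAM aptamer so fluorescent compounds give negative values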
APOBEC3A inh: human APOBEC3A DNA deaminase inhibition; P31941; recombinant A3A, FAM/TAMRA ssDNA deamination fluorescence; inhibition, % at 20 µM; actives 0.41% (n = 330,000);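 active = at least 40% inhibition at 20 µM here, with at most 30% in a related deaminase screen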;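 note: plate controls were A3A with DMSO for no effect and wells lacking A3A enzyme for full effect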
Target sequence (P31941 whole entry, looked up): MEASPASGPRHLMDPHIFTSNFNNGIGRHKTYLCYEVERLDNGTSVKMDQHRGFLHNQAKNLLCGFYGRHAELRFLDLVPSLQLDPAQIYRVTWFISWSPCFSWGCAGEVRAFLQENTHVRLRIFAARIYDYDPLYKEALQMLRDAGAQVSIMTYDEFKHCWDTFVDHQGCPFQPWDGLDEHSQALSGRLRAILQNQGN
APOBEC3G confirm: confirmation of human APOBEC3G DNA deaminase inhibitors | shares compounds with A3G deaminase | recombinant A3G ssDNA deaminase, UDG/FAM-TAMRA fluorescence | inhibition, % at 20 µM | actives 72% (n = 890) | AID 493152;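 active = inhibition reaching a set limit in any replicate at 20 µM, the limit being 80% of the first screen's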
UDG ctr A3G: E. coli UDG inhibition in APOBEC3G counter-screen; shares compounds with A3G deaminase; UDG counterscreen, FAM/TAMRA oligo fluorescence; inhibition, % at 20 µM; 710 tested, under 10 active; AID 504715;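 active = compounds giving 40% or more inhibition at 20 µM in any one of the three replicates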;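 note: plate controls were DMSO wells with UDG and oligo for no effect and DMSO wells lacking both for full effect; inhibitors lower the FAM signal released by uracil excision and alkaline cleavage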
Target sequence (P12295 whole entry, looked up): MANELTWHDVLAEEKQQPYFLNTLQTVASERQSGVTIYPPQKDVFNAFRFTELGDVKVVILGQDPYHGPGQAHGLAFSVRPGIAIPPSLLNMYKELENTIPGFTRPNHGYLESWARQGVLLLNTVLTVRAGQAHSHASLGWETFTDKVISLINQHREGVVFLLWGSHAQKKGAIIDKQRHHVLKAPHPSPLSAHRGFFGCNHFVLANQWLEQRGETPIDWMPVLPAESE
Active calls of the source: *.

`O=C(CC(c1ccc(F)cc1)c1ccco1)Nc1nccs1` (stereo not drawn) gave A3G deaminase 53*, VLA-4 inh 2, GRK2 aptamer HTS 0, APOBEC3A inh 2 and APOBEC3G confirm 0.
`NNC(=O)Nc1cccc(C(F)(F)F)c1` gave A3G deaminase 57*, VLA-4 inh -3, GRK2 aptamer HTS 5, APOBEC3A inh 3 and APOBEC3G confirm -2.
For COc1ccc(-n2c(=S)[nH]c3c(sc(=S)n3-c3ccccc3)c2=O)c(OC)c1 the results were A3G deaminase 44*, VLA-4 inh 10, GRK2 aptamer HTS 2, APOBEC3A inh 3, APOBEC3G confirm 36* and UDG ctr A3G -3.
For COc1ccc2c(C)cc3n[nH]c(=S)n3c2c1 the results were A3G deaminase 52*, VLA-4 inh -4, GRK2 aptamer HTS 2, APOBEC3A inh -7, APOBEC3G confirm 87* and UDG ctr A3G -1.
Cc1[nH]c(=S)c(C#N)c(C)c1CCC#N was read as A3G deaminase 65*, VLA-4 inh 8, GRK2 aptamer HTS 0, APOBEC3A inh -5, APOBEC3G confirm 90* and UDG ctr A3G -5.
CCN(CC(=O)NCc1ccc(Cl)cc1)S(=O)(=O)c1ccc(NC(C)=O)cc1 was read as A3G deaminase -6, VLA-4 inh 3, GRK2 aptamer HTS 0 and APOBEC3A inh -4.
For CCN(CC)S(=O)(=O)c1cc(NC(=O)Cn2ncc(Cl)c(Cl)c2=O)ccc1C the results were A3G deaminase 55*, VLA-4 inh 31, GRK2 aptamer HTS 1, APOBEC3A inh 14 and APOBEC3G confirm 16.
For COc1ccc(O)c(C(=O)C2c3ccccc3C(=O)N2c2ccc(C)cc2)c1 (stereo not drawn) the results were A3G deaminase 75*, VLA-4 inh -4, GRK2 aptamer HTS 2, APOBEC3A inh -1, APOBEC3G confirm 88* and UDG ctr A3G -5.
`Cn1nc(C(C)(C)C)c([N+](=O)[O-])c1C(=O)NC(C)(C)C` gave A3G deaminase -5, VLA-4 inh 4, GRK2 aptamer HTS 1 and APOBEC3A inh 0.
CC(C)Cn1c(-c2ccc(Br)o2)n[nH]c1=S was read as A3G deaminase 41*, VLA-4 inh 10, GRK2 aptamer HTS 0, APOBEC3A inh -4, APOBEC3G confirm 76* and UDG ctr A3G -4.
Screening CCCC(C)c1nnc(NC(=O)c2cc(C(=O)OC)cc([N+](=O)[O-])c2)s1 (stereo not drawn) returned A3G deaminase 60*, VLA-4 inh -2, GRK2 aptamer HTS 0, APOBEC3A inh 10, APOBEC3G confirm 73* and UDG ctr A3G 1.
Screening O=C(Cn1c(NCCO)nc2ccccc21)NCCc1ccccc1 returned A3G deaminase -1, VLA-4 inh -12, GRK2 aptamer HTS 2 and APOBEC3A inh -1.
Screening O=C(CC1SCCNC1=O)Nc1ccc(F)c(Cl)c1 (stereo not drawn) returned A3G deaminase -4, VLA-4 inh 6, GRK2 aptamer HTS 0 and APOBEC3A inh 1.
For CC(/C=N/n1c(-c2ccco2)n[nH]c1=S)=C\c1ccco1 the results were A3G deaminase 62*, VLA-4 inh -2, GRK2 aptamer HTS 4, APOBEC3A inh 17, APOBEC3G confirm 58* and UDG ctr A3G -3.
Screening Cc1ccc(C)c(N(CC(=O)NN=C2CCN(C)CC2)S(=O)(=O)c2ccccc2)c1 returned A3G deaminase 51*, VLA-4 inh 4, GRK2 aptamer HTS 0, APOBEC3A inh -1, APOBEC3G confirm -1 and UDG ctr A3G 5.
For CN(CC(=O)Nc1ccc(F)cc1)C(=O)Cn1c(=O)oc2ccccc21 the results were A3G deaminase -1, VLA-4 inh 10, GRK2 aptamer HTS 1 and APOBEC3A inh 2.
`CS(=O)(=O)N1CCc2cc(S(=O)(=O)N3CCCCC3)ccc21` gave A3G deaminase -1, VLA-4 inh 4, GRK2 aptamer HTS 0 and APOBEC3A inh 1.
Screening O=C(CCC(=O)OCC(=O)c1ccc(-c2ccccc2)cc1)Nc1cccc2cccnc12 returned A3G deaminase -1, VLA-4 inh 16, GRK2 aptamer HTS 0 and APOBEC3A inh 1.
COc1cc(C2C(C#N)=C(N)Oc3c2ccc2ccccc32)ccc1OCC(=O)Nc1cccc(C)c1 (stereo not drawn) was read as A3G deaminase -16, VLA-4 inh -1, GRK2 aptamer HTS 0 and APOBEC3A inh -2.
`Cc1cc(C)n(CCCNC(=O)c2ccco2)n1` gave A3G deaminase -4, VLA-4 inh 12, GRK2 aptamer HTS 8 and APOBEC3A inh -3.
For COCCCNC(=O)c1cccc(C(=O)NCCCOC)c1 the results were A3G deaminase -7, VLA-4 inh 5, GRK2 aptamer HTS 2 and APOBEC3A inh -3.
`S=c1[nH]c2ccc(Cl)cc2[nH]1` gave A3G deaminase 41*, VLA-4 inh 24, GRK2 aptamer HTS 0, APOBEC3A inh -1, APOBEC3G confirm 81* and UDG ctr A3G -3.
For Nc1nc(-c2cc3c(cc2Cl)OCCO3)cs1 the results were A3G deaminase 52*, VLA-4 inh 5, GRK2 aptamer HTS 3, APOBEC3A inh -1, APOBEC3G confirm -9 and UDG ctr A3G -3.
For Cc1ccccc1CCNC(=O)c1ccc(Cl)c(S(=O)(=O)N2CC(C)OC(C)C2)c1 (stereo not drawn) the results were A3G deaminase -5, VLA-4 inh -33, GRK2 aptamer HTS 0 and APOBEC3A inh -2.
`COc1cc(NC(=O)COn2nnc3ccc(S(C)(=O)=O)cc32)cc(OC)c1` gave A3G deaminase -4, VLA-4 inh -6, GRK2 aptamer HTS 0 and APOBEC3A inh -4.
For O=C(Nc1ccccc1)c1ccccc1OCC(O)CN1C(=O)c2ccccc2S1(=O)=O (stereo not drawn) the results were A3G deaminase 13, VLA-4 inh -2, GRK2 aptamer HTS 0 and APOBEC3A inh 12.
Cc1cc(F)ccc1S(=O)(=O)Nc1ncnc2sc3c(c12)CCC3 was read as A3G deaminase 51*, VLA-4 inh 9, GRK2 aptamer HTS 0, APOBEC3A inh -1, APOBEC3G confirm -4 and UDG ctr A3G 2.
OC1(c2ccccc2Cl)NN=C2CCCCCN21 (stereo not drawn) was read as A3G deaminase -7, VLA-4 inh 6, GRK2 aptamer HTS 0 and APOBEC3A inh -3.
Screening COc1ccc(C(=O)Nc2ccc(Cl)c(S(=O)(=O)Nc3ccccc3OC)c2)cc1 returned A3G deaminase -5, VLA-4 inh 15, GRK2 aptamer HTS 1 and APOBEC3A inh 0.

From PubChem BioAssay
